CYP2C9 act: human CYP2C9 activators, primary screen, biochemical, luminescence | hit rate 1.4% among 96,000 | AID 1024, 2008 | activation factor at 5 µM | recombinant CYP2C9, luciferin-H conversion; active compounds read high; factor 1 = untreated enzyme, 0 = blocked;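 active = activation factor of 2 or more for CYP2C9 at a 5 µM dose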;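 also: 0 = sulfaphenazole-blocked wells and 1 = vehicle-only wells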
CYP2C9 inhib: blockers of cytochrome P450 2C9 activity – biochemical, luminescence, ADME assay, primary screen | inhibition, % at 5 µM | hit rate 20% among 96,000 | CYP2C9 Supersomes, luciferin-H conversion;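 active = blocking of liver enzyme CYP2C9 beyond about 50% at 5 µM, limit read from the data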
CYP2C19 activ: human CYP2C19 activators, primary screen, biochemical, luminescence; Cytochrome P450 2C19 (Homo sapiens), P33261; recombinant CYP2C19, luciferin-H EGE luminescence; active compounds read high; 0 = fully inhibited enzyme, 1 = untreated enzyme; activation factor at 5 µM; 96,000 tested, under 10 active;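 active = activation factor of at least 2 at 5 µM in the primary screen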;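 also: 0 = wells with 2.5 mM tranylcypromine and 1 = vehicle-only wells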
Cav32 inh: Cav3.2 calcium influx blockers – cell-based, Fluo-4 calcium fluorescence, FDSS, MLSMR library, primary screen; B-score at 10 µM; hit rate 4% among 100,000; Cav3.2-expressing cells; active compounds read low; AID 449739, 2010; Voltage-dependent T-type calcium channel subunit alpha-1H (Homo sapiens), O95180;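 active = single-dose well whose peak fluorescence ratio is a statistical outlier from its plate by either plate-standardised score or position-corrected B-score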
Pyk2 oligo antag: antagonists of Pyk2 self-association, primary screen, Q293 cells, FERM NanoBiT luminescence, HTS. Protein-tyrosine kinase 2-beta (Homo sapiens), Q14289. active compounds read low. z-score (the deposit names both 25 µM and 10 µM). hit rate 0.83% among 99,000;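 active = Z-score of -3 or lower, scaled per plate to the spread of control and sample wells; inactive = z-score above -3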;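 also: negative z-score means lost luminescence so less FERM oligomerization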
CYP2C19 inh: blockers of cytochrome P450 2C19 activity – biochemical, luminescence, ADME assay, primary screen; P33261; CYP2C19 Supersomes, luciferin-H EGE luminescence, 30 min; inhibition, % at 5 µM; hit rate 21% among 96,000; AID 778, 2007;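 active = CYP2C19 inhibition above a set limit at 5 µM in the primary screen, cut at about 50% in these data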;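 also: plate controls were negative control wells for no effect and 2.5 mM tranylcypromine positive control for full effect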
The depositor's hits bear a star; · = not tested or not shown. Rows were chosen to be rich in hits. Some 27% of all compounds tested hit in one or more screens of this group.

SMILES	CYP2C9 act	CYP2C9 inhib	CYP2C19 activ	Cav32 inh	Pyk2 oligo antag	CYP2C19 inh
CN1C(=C2C(=O)OC(C)(C)OC2=O)Sc2ccccc21	1.1	-11	0.8	0.14	1.4	17
Cc1ccc(C)c(N2CCN(C(=O)C3CCN(c4nc(C)cc(C)n4)CC3)CC2)c1	1.2	-22	0.8	-5.6*	-0.51	16
CC(C)c1cc(Br)ccc1OCCCN1C(=O)NC(C)(C)C1=O	0.2	78*	0.1	-1.7	-1.6	92*
COC(=O)c1c(F)c(F)c(N2CCOCC2)c(F)c1F	0.9	6	0.7	0.038	0.11	33
Cc1oc(-c2ccccc2F)nc1CS(=O)(=O)CC(=O)N1CCCCCC1	0.2	81*	0.7	0.64	·	28
COc1ccc(-c2oc3cc(OC)c(O)c(OC)c3c(=O)c2OC)cc1O	·	·	·	0.96	·	·
COc1ccc(NC(=O)CN2C(=O)c3cccc4cccc2c34)cc1OC	1	1	1	0.33	-0.82	-1
Cc1ccccc1-c1nc(CS(=O)(=O)CC(=O)NCc2ccccc2)c(C)o1	0.9	8	0.6	-4.2*	·	39
CCOC(=O)C1CCCN(C/C(O)=C(\C#N)c2nc(-c3ccccc3)cs2)C1 (configuration not stated)	0.7	31	0.6	1.3	-0.34	45
Cc1csc(=O)n1CCC(=O)O	1.3	-33	1.2	-0.047	-0.6	-20
Cc1ccc(N(CCCCN2C(=O)c3ccccc3C2=O)C(=O)c2cccs2)cc1	0.3	66*	0.4	-5.8*	-1.8	61*
COc1ccc(C)cc1S(=O)(=O)NC1CCCC1	0.7	26	0.2	0.76	0.71	83*
CCOC(=O)c1c(-c2ccccc2)oc2cc(CN(C)C)c(O)c(CN(C)C)c12	·	·	·	·	-1.5	·
NC(=O)C1=C[C@@H](c2ccccc2)C[C@@H](OCc2ccc(CO)cc2)O1	·	·	·	-0.0032	·	·
CCN(c1ccccc1)S(=O)(=O)c1ccc(OC)c(OC)c1	1.1	-11	0.4	0.51	-0.02	56*
CCC(CC)C(=O)NCCc1ccc(F)cc1	0.9	15	0.7	0.15	0.33	27
COc1ccc(NC(=O)N2CCc3ccccc32)cc1	0.8	22	0.4	0.11	-0.26	58*
CC(C)(C)n1nnnc1C(c1ccccc1)N1CCc2ccccc2C1 (configuration not stated)	0.6	36	0.5	-2.1	-0.87	54*
CC(C)N(Cc1nc(-c2ccccc2)no1)C(=O)c1ccc(Cl)cc1	0.2	80*	0.2	-3.9	·	79*
CNC(=O)c1sccc1S(=O)(=O)Cc1c(Cl)cccc1Cl	0.5	54*	0.1	0.0088	0.41	87*
COC(=O)c1ccccc1NC(=O)Nc1ccc2c(c1)OCO2	0.8	18	0.7	0.49	-0.67	30
Brc1ccc(OCCCN2CCOCC2)cc1	1	3	0.2	0.51	-0.95	78*
O=c1[nH]c2cccc(Cl)c2n(CCNc2ncc(C(F)(F)F)cc2Cl)c1=O	0.6	36	0.4	·	-1	61*
CCN(CC)C(=O)C1CCCN(c2ccc([N+](=O)[O-])cc2/C=N/NC(=O)c2ccc([N+](=O)[O-])cc2)C1 (configuration not stated)	1	-3	0.6	·	-0.18	38
CCOC(=O)C1=C(C)N(CCCC(=O)O)C(=O)NC1c1cccc(OC)c1 (configuration not stated)	·	·	·	0.23	·	·
SMILES	CYP2C9 act	CYP2C9 inhib	CYP2C19 activ	Cav32 inh	Pyk2 oligo antag	CYP2C19 inh
COc1cc(NC(=S)NC(=O)c2ccccc2C)ccc1NC(=O)c1cccs1	0.7	35	0.9	0.59	-1.8	7
O=C(Nc1ccccc1-c1ccccc1)C(c1ccccc1)c1ccccc1	·	·	·	·	-1.1	·
O=C(OCc1cc2ccccc2[nH]c1=O)c1ccccc1	0.6	44	0.4	-0.76	1.9	59*
CCCCn1c(N)c(-c2nc3ccccc3s2)c2c([N+](=O)[O-])nn(C)c(=O)c21	0.6	35	0.7	0.47	-0.8	29
Cc1ccccc1-c1cc(C(=O)Nc2sc(C(=O)OC(C)C)c(C)c2C#N)c2ccccc2n1	0.2	85*	0.6	-3.2	-3.9*	44
COc1ccccc1C(=O)n1nc(-c2ccco2)nc1N	0.9	11	0.4	·	0	57*
c1ccc(Cn2nnc3c(N4CCc5ccccc54)ncnc32)cc1	·	·	·	1.5	2.7	·
N#CCCn1cc(/C=C(\C#N)c2nc3ccccc3s2)c(-c2ccc(F)cc2)n1	0.5	46	1.1	-0.084	-0.73	-5
Cc1ccc(S(=O)(=O)NC(=O)Nc2nnc(C)s2)cc1	1	3	0.9	0.57	-1.1	6
CCOC(=O)C1=C(C)NC(=O)NC1c1cc(Br)c(O)c(OC)c1 (configuration not stated)	0.4	64*	0.6	0.66	-0.64	40
Cc1cc(C)nc(NC(=O)CSc2nc3cc(Cl)ccc3s2)n1	2.7*	-167	1	0.55	0.18	-1
Cc1ccc(S(=O)(=O)CCC(=O)c2ccc(O)cc2O)cc1	1.9	-91	0.3	2.6	0.03	70*
CCN(CCO)c1ncnc2c1sc1nc(C(C)C)c3c(c12)CC(C)(C)OC3	0.2	76*	0.8	-0.1	-0.76	17
Cc1sc2ncnc(NCCCn3ccnc3)c2c1C	0.1	90*	0.1	0.15	0.26	92*
CC(C)c1ccc(CN2CC(C(=O)O)CC2=O)cc1 (configuration not stated)	0.8	22	0.9	0.15	-0.13	6
CCOC(=O)c1cc2occc2n1CC(=O)Nc1ccc(OC)cc1OC	0.6	37	0.6	-2.3	0.08	37
Clc1c(CSc2nc3ccccc3o2)nc2sccn12	1.2	-16	0.5	-2.6	-0.33	48
O=C(c1cccnc1)N1CCN(Cc2ccc3c(c2)OCO3)CC1	1.1	-12	0.6	1.1	2.3	40
O=S(=O)(c1cc(Cl)ccc1Br)N1CCCCC1	3.2*	-220	0	-0.76	0.06	96*
O=C(COc1ccccc1)Nc1cc(C(F)(F)F)ccc1N1CCCC1	0.8	18	0.7	-4.9	-0.73	33
O=C(O)C1CCCN1S(=O)(=O)c1ccc(Br)s1 (stereo not drawn) (tested in a mixture with another compound)	1.1	-13	0.4	0.98	1.6	59*
COc1ccc(C(=O)O/N=C/c2c(C(F)(F)F)nn(C)c2SCc2ccccc2Cl)cc1	0.7	30	0.8	-4.2	-0.95	17

Screening data deposited in PubChem by several laboratories.
